Compound activity (PubChem)
Rows were chosen to be rich in hits. Some 2.6% of all compounds tested hit in one or more screens of this group.
KCNH2 3.1 block = KCNH2 3.1 (human) potassium channel inhibition; U2OS KCNH2 3.1, thallium flux FluxOr; stronger effect = lower value; activity change, % (tested at about 1.8 µM); 340,000 tested, 0.95% active;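 active = maximum activity change below -70%; inconclusive = maximum activity change from -70% to -50%; inactive = maximum activity change above -50%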;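 also: thallium influx rate constant from kinetic fluorescence after stimulation buffer; % is scaled to controls: 0 for no effect and ±100 for the full control effect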
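Normalized rate constant (relative to positive and negative DMSO controls) derived from a 2 min kinetic fluorescence read after stimulation; U2OS cells expressing the 3.1 isoform via virus at 1.77 x 10^8 /mL.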
KCNH2 WT inh = KCNH2 (human, wildtype) channel inhibition; Q12809; U2OS, BacMam KCNH2, thallium flux FluxOr; stronger effect = lower value; activity change, % at 1.84 µM; 340,000 tested, 0.37% active;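 active = maximum activity change below -70%; inconclusive = maximum activity change between -70% and -50%; inactive = maximum activity change above -50%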; also: % is scaled to controls: 0 for no effect and ±100 for the full control effect
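U2OS cells transduced with wild-type KCNH2 virus are loaded with FluxOr dye for 45 min, and thallium flux is measured in kinetic reads before and after stimulation buffer. Rate constants are normalized to DMSO controls.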
TRPV1 ag = agonists of human vanilloid receptor 1 (TRPV1); Q8NER1; TRPV1-expressing cells, Fluo-8 calcium influx, agonist mode; activation, % at 8.33 µM; 320,000 tested, 0.19% active; in the data active = activation above about 80%; inconclusive = between about 30% and that limit; also: 0% is about no effect
Target sequence (Q8NER1 whole entry, looked up): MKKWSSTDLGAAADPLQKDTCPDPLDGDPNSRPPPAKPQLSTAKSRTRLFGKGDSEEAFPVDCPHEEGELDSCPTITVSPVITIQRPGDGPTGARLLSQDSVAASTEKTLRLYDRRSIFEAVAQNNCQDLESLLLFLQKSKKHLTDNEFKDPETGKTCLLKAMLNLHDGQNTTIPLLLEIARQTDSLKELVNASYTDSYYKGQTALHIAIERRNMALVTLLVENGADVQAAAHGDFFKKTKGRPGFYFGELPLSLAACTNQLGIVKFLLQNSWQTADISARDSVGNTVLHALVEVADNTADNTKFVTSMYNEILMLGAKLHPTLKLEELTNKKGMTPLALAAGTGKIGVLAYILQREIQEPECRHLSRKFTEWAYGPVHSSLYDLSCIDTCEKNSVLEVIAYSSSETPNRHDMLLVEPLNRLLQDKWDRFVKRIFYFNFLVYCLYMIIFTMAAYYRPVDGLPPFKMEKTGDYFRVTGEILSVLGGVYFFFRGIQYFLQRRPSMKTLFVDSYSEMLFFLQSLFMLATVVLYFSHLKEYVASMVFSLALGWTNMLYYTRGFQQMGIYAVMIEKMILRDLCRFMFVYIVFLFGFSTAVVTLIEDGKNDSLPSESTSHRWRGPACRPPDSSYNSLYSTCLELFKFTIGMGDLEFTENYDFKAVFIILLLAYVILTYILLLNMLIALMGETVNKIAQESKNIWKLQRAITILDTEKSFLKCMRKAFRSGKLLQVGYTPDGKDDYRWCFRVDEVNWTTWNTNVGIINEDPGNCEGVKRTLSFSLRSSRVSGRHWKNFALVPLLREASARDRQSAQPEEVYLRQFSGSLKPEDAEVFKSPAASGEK
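TRPV1-expressing cells were cultured overnight at 35.5C and loaded with Fluo-8 calcium dye for 40 to 90 min at room temperature. After a 10 s baseline, compound was added and calcium influx was read kinetically for 3 min (ex 480/em 520 nm).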
p53 reactivator = restores transcriptional activity of mutant p53 | Potency, µM (titrated, usually from 92.2 µM), for the others: at the highest dose activity change, positive = activation, usual class: activators | 320,000 tested, 0.063% active | AID 504706 | H1299 p53-A138V BP100-luciferase reporter, luminescence, 24 h; active = well fitted activation curve with a large enough effect; inconclusive = small, poorly fitted or top-dose-only effect; inactive = no such curve, though single readings can be large or run the other way; also: potency is read from the fitted curve at half-maximal effect; % of control where 0% means no effect; nearly all actives have a fitted effect of over 45% in size
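H1299 (p53-null), stable ts p53-A138V + BP100-Luc; 1000 cells/well, Opti-MEM/10% FBS; cpd 4 pt, 1:5; 24 h, 37 deg C, 5% CO2; detection reagent 10 min RT; luminescence.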
TRPV1 PAM = human TRPV1 potentiation. Q8NER1. TRPV1-expressing cells, Fluo-8 calcium influx, capsaicin EC20 potentiation. potentiation, % at 8.33 µM. 320,000 tested, 0.02% active; in the data active = potentiation above about 80%; inconclusive = between about 30% and that limit; also: 0% is about no effect
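Fluo-8 calcium influx in TRPV1-expressing cells, kinetic read (ex 480/em 520 nm). Compound added and read 3 min for agonist activity, followed by capsaicin at EC20 final and 2 min further read for enhancement.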
ClpP mod = qHTS Assay for Activators of ClpP; ATP-dependent Clp protease proteolytic subunit (Bacillus subtilis (strain 168)), P80244; purified B. subtilis ClpP, FRET peptide cleavage, 20 min; Potency, µM (doses to about 57.5 µM), inactives show at the highest dose activity change, negative = active; 340,000 tested, 1.9% active; active = well fitted falling curve with a large enough effect; inconclusive = small, poorly fitted or top-dose-only effect; inactive = no such curve, though single readings can be large or run the other way; also: potency is read from the fitted curve at half-maximal effect; the source files actives as falling curves though it sought activators and does not explain the sign; nearly all actives have a fitted effect of over 65% in size
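Buffer: 100 mM Tris/HCl pH8, 100 mM KCl, 0.05% low protease BSA, 2.5% glycerol, 0.01% Tween-20. ClpP 10 microg/mL final; 20 min RT; delta FRET normalized to ADEP and DMSO controls.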
Starred values were filed as active, the others as inactive; ? = inconclusive; . = not tested or not shown; ! = a repeat was not active.

SMILES	KCNH2 3.1 block	KCNH2 WT inh	TRPV1 ag	p53 reactivator	TRPV1 PAM	ClpP mod
CO/N=C/c1ccc(N2CCN(C(=O)c3ccc(Cl)cc3Cl)CC2)c([N+](=O)[O-])c1	-108.7*	-11.6	0.0	-1.8%	-0.8	-0.1%
S=c1[nH]nc(CSCCOc2ccc(Cl)cc2Cl)o1	-165.6*	-154.4*	0.3	0.0%	6.4	.
N#Cc1nc(-c2ccco2)oc1N1CCN(C(c2ccccc2)c2ccccc2)CC1	-15.5	-7.0	-2.4	-1.5%	7.0	6.31µM*
OCCC1CN(Cc2ccc(F)cc2)CCN1CCc1ccccc1 (configuration not stated)	-79.3*	50.2	-0.4	.	?	-1.5%
Cc1cc(C(C)C)n2c(nc3ccccc32)c1C#N	.	.	0.7	-0.6%	-3.3	.
COc1ccc(NC(=O)CCS(=O)(=O)c2nc(-c3cccs3)cc(C(F)(F)F)n2)cc1	.	.	.	.	.	-7.6%
CC(=NNc1ccccc1)C(C)=NNc1ccccc1	-71.0*	43.0	.	.	.	2.7%
C[C@@]12C(=O)Nc3ccc(Cl)cc3C(=O)N1[C@H]1c3cc(Cl)ccc3OC[C@@H]1[C@@H]2c1ccccc1	-42.8	0.3	.	-3.4%	.	-20.8%
CCn1c(=O)c(=O)[nH]c2cc(C(=O)NC3CCCc4ccccc43)ccc21 (configuration not stated)	7.8	-16.5	-1.2	12.0%	-6.2	31.6µM*
CCOC(=O)CCc1c(C)n(CC)c2cc(-c3ccccc3OC)nn2c1=O	-2.1	-18.9	-0.3	-2.8%	10.3	11.2µM*
COc1ccc2oc(C(=O)OCC(=O)N(Cc3ccccc3)C(C)C)c(C)c2c1	7.7	-10.3	3.9	-2.7%	5.6	31.6µM*
O=C(Nc1ccccc1C(=O)O)c1ncn[nH]1	0.3	1.9	-0.2	9.2%	-12.2	28.2µM*
COc1cc(OC)c(C(=O)Nc2cccc(C(C)=O)c2)cc1OC	-14.2	13.9	-2.0	8.7%	9.2	15.8µM*
CC(C(=O)NC1CCCC1)N(C(=O)c1ccc(-c2ccccc2)[nH]1)c1ccccc1F (configuration not stated)	-6.4	-7.1	27.5	-1.0%	-11.7	31.6µM*
Cn1cc(C(=O)N2CCN(c3cccc(C(F)(F)F)c3)CC2)c2c3ccccc3n(C)c2c1=O	.	.	.	.	.	4.1%
COc1cc(/C=C(/C#N)c2ccc(F)cc2)ccc1Oc1ccc([N+](=O)[O-])cn1	-8.2	7.3	2.0	-1.1%	0.6	31.6µM*
CCCCc1c(C)[nH]c2c(OC)cccc2c1=S	.	.	.	.	.	4.4%
O=C1c2ccccc2NC(c2ccccn2)N1c1ccccc1F (configuration not stated)	12.6	-10.0	-1.4	3.2%	0.4	31.6µM*
CCOc1ccc(-n2nc(CO)c(C(=O)NCc3ccccn3)n2)cc1	.	.	.	.	.	11.2µM*
O=C(CN1CCC(n2nnc3cc(C(F)(F)F)ccc32)CC1)Nc1ccc2c(c1)OCCO2	-0.4	-1.2	5.0	24.4%	5.1	-1.3%
COCc1ccc(-c2c(-c3ccsc3)oc(=O)c3cc(OC)c(OC)cc23)cc1	0.6	-2.6	.	?	.	31.6µM*
O=C(/C=C/c1cc(Br)ccc1O)c1ccco1	-17.6	-8.6	-2.6	-13.6%	8.5	-1.1%
CCC(=O)N(Cc1ccc(C)cc1)Cc1cc2cc3c(cc2[nH]c1=O)OCO3	-29.4	9.2	10.0	-1.9%	-9.8	31.6µM*
Cc1cc(OCCN2CCC(Cc3ccccc3)CC2)ccc1[N+](=O)[O-]	-71.0*	-0.5	9.8	.	-7.0	.
O=c1c2oc3ccccc3c2n(Cc2cccc(Cl)c2)c(=O)n1Cc1ccc2c(c1)OCO2	.	.	.	.	.	-26.9%
SMILES	KCNH2 3.1 block	KCNH2 WT inh	TRPV1 ag	p53 reactivator	TRPV1 PAM	ClpP mod
COc1ccc(-c2onc(C)c2-c2cscn2)c(O)c1	-0.9	-4.0	1.9	-0.9%	3.6	.
CCOC(=O)c1noc2ncnc(N3CCN(c4ccccc4OC)CC3)c12	.	.	.	.	.	0.0%
CC(C)Cc1nc(Cl)c(C#N)c2c1CCCC2	-8.1	8.4	2.6	-8.8%	0.4	1.7%
CC(C)OCCc1cccc[n+]1[O-]	.	.	.	.	.	-1.6%
Cc1c(C(=O)NCc2ccco2)sc(=O)n1Cc1ccc(S(C)(=O)=O)cc1	.	.	.	.	.	-0.7%
O=C(CCSCc1ccc(Cl)cc1)N1CCN(c2ccccc2F)CC1	.	.	.	.	.	-0.2%
Cc1ccc(-c2cc(C(=O)Nc3cc(C)on3)c3ccccc3n2)cc1	-16.2	-31.4	0.2	6.6%	-8.9	35.5µM*
CC(C)C(c1nnnn1Cc1ccc(F)cc1)N1CCN(Cc2ccc3c(c2)OCO3)CC1 (configuration not stated)	-71.4*	1.4	15.9	0.1%	-4.1	-0.4%
CCC(=O)Nc1cc2c(C)cc(=O)oc2cc1C	-10.2	-1.6	-1.4	-0.5%	-10.3	31.6µM*
COc1ccc(C2Nc3ccccc3C(=O)N2c2ccc(C)cc2)cc1Cn1cc([N+](=O)[O-])cn1 (configuration not stated)	-32.0	-8.6	-3.8	26.0%	1.8	-9.5%
CCOC(=O)[C@H]1[C@H]2COc3ccc(C)cc3[C@@H]2N2C(=O)c3cc(Cl)ccc3NC(=O)[C@@]12C	-16.2	6.5	81.8*	-14.4%	25.2	-1.5%
CCOC(=O)N1CCN(CC(=O)Nc2c(C(=O)OC)[nH]c3ccccc23)CC1	-4.1	1.7	28.5	-25.5%	-19.6	-21.4%
COC(=O)c1ccc2c(=O)n(CCCCCC(=O)N3CCN(c4ccc(OC)cc4)CC3)c(=O)[nH]c2c1	.	.	.	.	.	-4.4%
CCOC(=O)c1cn(CC(=O)Nc2cccc(Cl)c2C)nn1	18.6	32.3	.	-2.5%	.	35.5µM*!
CC(=O)N1CCc2cc(S(=O)(=O)NC(Cc3ccccc3)C(=O)Nc3cccc(C)c3)ccc21 (configuration not stated)	.	.	.	.	.	-1.0%
CCOC(=O)C1C(=O)N(O)CC1c1cccc(Oc2ccccc2)c1 (configuration not stated)	-74.7*	-1.9	0.8	-0.2%	7.3	-3.2%
CCCCOc1ccc(C2OC34CCCCC3C(C#N)(C#N)C2(C#N)C(=N)O4)cc1 (configuration not stated)	2.6	3.2	0.3	8.0%	-0.7	0.8%
CN(CC1CCCN(CCc2cccc(C(F)(F)F)c2)C1)C(=O)c1ccco1 (configuration not stated)	-22.1	32.8	3.5	29.3%	15.7	-1.5%
CSc1oc(-c2ccccc2)nc1S(=O)(=O)c1ccc(F)cc1	-89.8*	2.9	-6.8	11.9%	10.7	-5.6%
CCCNC(=O)C1(C)CCCN(Cc2ccc(C(F)(F)F)cc2)C1 (configuration not stated)	.	.	.	.	.	0.7%
CCOc1ccc(S(=O)(=O)NCCc2cn3ccccc3n2)cc1	8.3	12.3	0.5	5.3%	-3.0	22.4µM*
Cc1cc2oc(=O)cc(COC(=O)c3n[nH]c4ccccc34)c2cc1C	-4.7	2.1	1.1	7.9%	-0.7	-7.7%
Cc1ccc(S(=O)(=O)N(C)CCN(C)c2nc(-c3cccs3)nc3ccccc23)cc1	.	.	.	.	.	31.6µM*
CC(C)c1nc2c(c(=O)c3ccccc3n2C)c(=O)n1-c1ccc(F)cc1	2.4	5.5	11.9	3.2%	-24.9	28.2µM*
O=C(C[n+]1ccccc1Cl)c1ccc2c(c1)CCCC2	.	.	.	.	.	-8.2%
COc1cccc(C2C(C#N)=C(C)NC3=C2C(=O)CC(C)(C)C3)c1 (configuration not stated)	-2.6	0.8	-0.9	-6.2%	-2.3	25.1µM*
COc1ccc(C(=O)c2sc3nc(-c4ccc(F)cc4)ccc3c2N)cc1	.	.	.	.	.	27.3%
CC(C)(C)C(=O)Nc1cccc(-c2nc3ccccc3[nH]2)c1	-4.9	1.2	3.6	7.2%	?	?
CCCCCCCCN1[C@@H](CC(=O)O)c2ccc(/C=C/C(=O)O)cc2S1(=O)=O	.	.	.	.	.	-10.7%
